# Results reported in PubChem BioAssay AID1159580 (chemical genetic matrix, 2015).
# Where “and” joins values, the source holds several entries; their conditions need not be identical. Equal entries are not always repeated. The campaign covered roughly 5,500 compounds. About 2,000 (36%) were called active. Inconclusive results (about 18%) are left out. This is one part of the list. Unmarked numbers belong to inactive results. No stated cut-off is given here; in the data, active means normalized growth mostly below about 0.91 (no sharp cut-off); inconclusive means no clear call, values can overlap the other calls; inactive means mostly above about 0.92.
# Experiment: chemical genetic growth profiling, strain panel (AID 1159580);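 further: tested at 20 µM; growth read once vehicle control cultures reached saturation at 30 °C; 1 = growth at the plate median or of vehicle wells; lower values mean less growth of the strain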
# Settings: S. cerevisiae deletion strains, growth OD
compound,measurement,setting,value
C=CC1=C(C)/C(=C/c2[nH]c(Cc3[nH]c(/C=C4\NC(=O)C(C)=C4C=C)c(C)c3CCC(=O)O)c(CCC(=O)O)c2C)NC1=O,normalized growth,"locus YAL013W, strain DEP1, hits give low values",1.02
same,normalized growth,"locus YAL021C, strain ccr4, hits give low values",0.949
same,normalized growth,"locus YAL026C, strain drs2, hits give low values",0.982
same,normalized growth,"locus YAL030W, strain snc1, hits give low values",0.996
same,normalized growth,"locus YBL061C, strain skt5, hits give low values",0.993
same,normalized growth,"locus YBR009C, strain hhf1, hits give low values",1.03
same,normalized growth,"locus YBR021W, strain FUR4, hits give low values",1.02
same,normalized growth,"locus YBR023C, strain chs3, hits give low values",0.993
same,normalized growth,"locus YBR171W, strain sec66, hits give low values",0.982
same,normalized growth,"locus YBR229C, strain ROT2, hits give low values",1.01
same,normalized growth,"locus YBR231C, strain swc5, hits give low values",1
same,normalized growth,"locus YBR279W, strain paf1, hits give low values",0.995
same,normalized growth,"locus YCL011C, strain gbp2, hits give low values",0.984
same,normalized growth,"locus YCL016C, strain dcc1, hits give low values",0.994
same,normalized growth,"locus YCL029C, strain bik1, hits give low values",1.02
same,normalized growth,"locus YCL061C, strain MRC1, hits give low values",0.978
same,normalized growth,"locus YCL069W, strain vba3, hits give low values",0.986
same,normalized growth,"locus YCR088W, strain abp1, hits give low values",0.98
same,normalized growth,"locus YDL005C, strain med2, hits give low values",0.981
same,normalized growth,"locus YDL035C, strain GPR1, hits give low values",1.02
same,normalized growth,"locus YDL040C, strain nat1, hits give low values",0.979
same,normalized growth,"locus YDL074C, strain BRE1, hits give low values",1.03
same,normalized growth,"locus YDL101C, strain DUN1, hits give low values",1.01
same,normalized growth,"locus YDL134C, strain PPH21, hits give low values",1.02
same,normalized growth,"locus YDL185W, strain tfp1, hits give low values",1.01
same,normalized growth,"locus YDL192W, strain arf1, hits give low values",1.02
same,normalized growth,"locus YDR001C, strain nth1, hits give low values",0.979
same,normalized growth,"locus YDR069C, strain doa4, hits give low values",0.998
same,normalized growth,"locus YDR101C, strain arx1, hits give low values",1.03
same,normalized growth,"locus YDR137W, strain rgp1, hits give low values",0.931
same,normalized growth,"locus YDR159W, strain sac3, hits give low values",1.02
same,normalized growth,"locus YDR162C, strain NBP2, hits give low values",1.04
same,normalized growth,"locus YDR195W, strain ref2",0.992
same,normalized growth,"locus YDR297W, strain sur2, hits give low values",0.978
same,normalized growth,"locus YDR318W, strain mcm21, hits give low values",1.02
same,normalized growth,"locus YDR334W, strain swr1, hits give low values",0.955
same,normalized growth,"locus YDR335W, strain msn5, hits give low values",0.974
same,normalized growth,"locus YDR388W, hits give low values",1.02
same,normalized growth,"locus YDR392W, strain spt3, hits give low values",0.916
same,normalized growth,"locus YDR502C, strain sam2, hits give low values",1
same,normalized growth,"locus YEL003W, strain gim4, hits give low values",0.981
same,normalized growth,"locus YEL037C, strain rad23, hits give low values",0.984
same,normalized growth,"locus YEL061C, strain CIN8 (second series), hits give low values",0.989
same,normalized growth,"locus YEL061C, strain CIN8, hits give low values",1
same,normalized growth,"locus YER015W, strain faa2, hits give low values",0.99
same,normalized growth,"locus YER016W, strain bim1, hits give low values",0.992
same,normalized growth,"locus YER110C, hits give low values",1.01
same,normalized growth,"locus YER111C, strain swi4, hits give low values",1
same,normalized growth,"locus YER155C, strain BEM2 (second series), hits give low values",1.02
same,normalized growth,"locus YER155C, strain BEM2, hits give low values",1.01
same,normalized growth,"locus YER167W, strain BCK2, hits give low values",1.01
same,normalized growth,"locus YFR010W, strain ubp6, hits give low values",0.985
same,normalized growth,"locus YGL078C, strain dbp3, hits give low values",1.04
same,normalized growth,"locus YGL086W, strain mad1, hits give low values",1.03
same,normalized growth,"locus YGL167C, strain pmr1, hits give low values",0.995
same,normalized growth,"locus YGL173C, strain kem1, hits give low values",0.975
same,normalized growth,"locus YGL227W, strain vid30, hits give low values",0.994
same,normalized growth,"locus YGL240W, strain doc1, hits give low values",1.02
same,normalized growth,"locus YGL248W, strain PDE1, hits give low values",1.02
same,normalized growth,"locus YGL253W, strain hxk2, hits give low values",1.01
same,normalized growth,"locus YGR078C, strain PAC10, hits give low values",1
same,normalized growth,"locus YGR135W, strain pre9, hits give low values",0.993
same,normalized growth,"locus YGR252W, strain gcn5, hits give low values",0.99
same,normalized growth,"locus YHR013C, strain ard1, hits give low values",0.97
same,normalized growth,"locus YHR027C, strain rpn1, hits give low values",0.987
same,normalized growth,"locus YHR030C, strain SLT2, hits give low values",1.01 and 1.03
same,normalized growth,"locus YHR079C, strain IRE1 (second series), hits give low values",1.01
same,normalized growth,"locus YHR079C, strain IRE1, hits give low values",1.04
same,normalized growth,"locus YHR094C, strain hxt1, hits give low values",1.01
same,normalized growth,"locus YHR129C, strain ARP1, hits give low values",1
same,normalized growth,"locus YHR142W, strain chs7, hits give low values",0.932
same,normalized growth,"locus YHR200W, strain rpn10, hits give low values",1.02
same,normalized growth,"locus YIL066C, strain RNR3, hits give low values",1.02
same,normalized growth,"locus YIL073C, strain SPO22, hits give low values",1.15
same,normalized growth,"locus YIL125W, strain kgd1, hits give low values",1.05
same,normalized growth,"locus YIR030C, strain dcg1, hits give low values",1.02
same,normalized growth,"locus YJL092W, strain hpr5, hits give low values",0.961
same,normalized growth,"locus YJL095W, strain BCK1 (second series), hits give low values",0.994
same,normalized growth,"locus YJL095W, strain BCK1, hits give low values",1.02 and 0.973
same,normalized growth,"locus YJL115W, strain asf1, hits give low values",0.978
same,normalized growth,"locus YJL129C, strain trk1, hits give low values",0.97
same,normalized growth,"locus YJL134W, strain LCB3, hits give low values",1.01
same,normalized growth,"locus YJL154C, strain vps35, hits give low values",0.982
same,normalized growth,"locus YJL164C, strain tpk1, hits give low values",0.973
same,normalized growth,"locus YJL166W, strain qcr8, hits give low values",0.997
same,normalized growth,"locus YJL168C, strain set2, hits give low values",1.01
same,normalized growth,"locus YJL187C, strain SWE1 (second series), hits give low values",0.998
same,normalized growth,"locus YJL187C, strain SWE1, hits give low values",0.983
same,normalized growth,"locus YJR043C, strain POL32, hits give low values",1.02
same,normalized growth,"locus YJR066W, strain TOR1, hits give low values",1
same,normalized growth,"locus YJR075W, strain HOC1, hits give low values",1.01
same,normalized growth,"locus YKL009W, strain mrt4, hits give low values",1.16 [resistant] (active)
same,normalized growth,"locus YKL068W, hits give low values",1.03
same,normalized growth,"locus YKL085W, strain MDH1 (second series), hits give low values",1.04
same,normalized growth,"locus YKL085W, strain MDH1, hits give low values",1.04
same,normalized growth,"locus YKL160W, strain elf1, hits give low values",0.972
same,normalized growth,"locus YKR001C, strain vps1, hits give low values",1.05
same,normalized growth,"locus YKR026C, strain gcn3, hits give low values",0.986
same,normalized growth,"locus YKR091W, strain srl3, hits give low values",0.982
same,normalized growth,"locus YLL001W, strain dnm1, hits give low values",0.988
same,normalized growth,"locus YLL026W, hits give low values",0.99
same,normalized growth,"locus YLL041C, strain sdh2, hits give low values",0.979
same,normalized growth,"locus YLR027C, strain aat2, hits give low values",0.979
same,normalized growth,"locus YLR039C, strain RIC1, hits give low values",1
same,normalized growth,"locus YLR058C, strain SHM2, hits give low values",1
same,normalized growth,"locus YLR102C, strain apc9, hits give low values",1.02
same,normalized growth,"locus YLR113W, strain HOG1, hits give low values",0.964
same,normalized growth,"locus YLR221C, strain rsa3, hits give low values",0.966
same,normalized growth,"locus YLR258W, strain gsy2, hits give low values",1
same,normalized growth,"locus YLR262C, strain YPT6 (second series), hits give low values",0.963
same,normalized growth,"locus YLR262C, strain YPT6, hits give low values",1.08
same,normalized growth,"locus YLR268W, strain sec22, hits give low values",1.03
same,normalized growth,"locus YLR320W, strain mms22, hits give low values",1.02
same,normalized growth,"locus YLR330W, strain CHS5, hits give low values",1.01
same,normalized growth,"locus YLR342W, strain FKS1 (second series), hits give low values",1.01
same,normalized growth,"locus YLR342W, strain FKS1, hits give low values",0.992
same,normalized growth,"locus YLR357W, strain rsc2, hits give low values",1.01
same,normalized growth,"locus YLR370C, strain arc18, hits give low values",0.976
same,normalized growth,"locus YLR371W, strain rom2, hits give low values",1.03
same,normalized growth,"locus YLR384C, strain iki3, hits give low values",0.987
same,normalized growth,"locus YLR418C, strain cdc73, hits give low values",1.03
same,normalized growth,"locus YML016C, strain PPZ1, hits give low values",1
same,normalized growth,"locus YML032C, strain rad52, hits give low values",1.03
same,normalized growth,"locus YML120C, strain ndi1, hits give low values",0.961
same,normalized growth,"locus YML124C, strain tub3, hits give low values",1.02
same,normalized growth,"locus YMR058W, strain fet3, hits give low values",0.971
same,normalized growth,"locus YMR078C, strain ctf18, hits give low values",1.04
same,normalized growth,"locus YMR125W, strain sto1, hits give low values",1.02
same,normalized growth,"locus YMR129W, hits give low values",0.988
same,normalized growth,"locus YMR205C, strain PFK2, hits give low values",1.02
same,normalized growth,"locus YMR223W, strain ubp8, hits give low values",1
same,normalized growth,"locus YMR231W, strain pep5, hits give low values",0.99
same,normalized growth,"locus YMR263W, strain SAP30, hits give low values",1
same,normalized growth,"locus YMR307W, strain GAS1, hits give low values",0.968
same,normalized growth,"locus YNL067W, strain RPL9B, hits give low values",0.999
same,normalized growth,"locus YNL071W, strain lat1, hits give low values",0.988
same,normalized growth,"locus YNL183C, strain NPR1, hits give low values",0.919
same,normalized growth,"locus YNL209W, strain ssb2, hits give low values",0.987
same,normalized growth,"locus YNL233W, strain BNI4, hits give low values",1.01
same,normalized growth,"locus YNL248C, strain rpa49, hits give low values",0.938
same,normalized growth,"locus YNL250W, strain rad50, hits give low values",1.01
same,normalized growth,"locus YNL271C, strain bni1, hits give low values",1.03
same,normalized growth,"locus YNL298W, strain CLA4, hits give low values",1.02
same,normalized growth,"locus YNL307C, strain MCK1, hits give low values",1.01
same,normalized growth,"locus YNL322C, strain KRE1 (second series), hits give low values",0.982
same,normalized growth,"locus YNL322C, strain KRE1, hits give low values",1.01
same,normalized growth,"locus YNR049C, strain mso1, hits give low values",0.981
same,normalized growth,"locus YNR052C, strain pop2, hits give low values",1.01
same,normalized growth,"locus YOL012C, strain htz1",0.856
same,normalized growth,"locus YOL147C, strain pex11, hits give low values",1.02
same,normalized growth,"locus YOR001W, strain rrp6, hits give low values",0.951
same,normalized growth,"locus YOR061W, strain CKA2, hits give low values",1.03
same,normalized growth,"locus YOR069W, strain VPS5, hits give low values",1.01
same,normalized growth,"locus YOR070C, strain gyp1, hits give low values",0.996
same,normalized growth,"locus YOR080W, strain dia2, hits give low values",0.986
same,normalized growth,"locus YOR083W, strain WHI5, hits give low values",0.94
same,normalized growth,"locus YOR106W, strain vam3, hits give low values",0.951
same,normalized growth,"locus YOR136W, strain idh2, hits give low values",1.02
same,normalized growth,"locus YOR144C, strain elg1, hits give low values",1.01
same,normalized growth,"locus YOR184W, strain ser1, hits give low values",1.07
same,normalized growth,"locus YOR231W, strain MKK1, hits give low values",1.03
same,normalized growth,"locus YOR265W, strain rbl2, hits give low values",0.985
same,normalized growth,"locus YOR270C, strain vph1, hits give low values",0.971
same,normalized growth,"locus YOR290C, strain snf2, hits give low values",1.01
same,normalized growth,"locus YOR316C, strain cot1, hits give low values",1.02
same,normalized growth,"locus YPL051W, strain arl3, hits give low values",0.969
same,normalized growth,"locus YPL055C, strain LGE1, hits give low values",0.995
same,normalized growth,"locus YPL078C, strain atp4, hits give low values",0.939
same,normalized growth,"locus YPL106C, strain sse1, hits give low values",0.949
same,normalized growth,"locus YPL240C, strain hsp82, hits give low values",0.982
same,normalized growth,"locus YPL241C, strain CIN2, hits give low values",1.01
same,normalized growth,"locus YPL256C, strain CLN2, hits give low values",1.06
same,normalized growth,"locus YPR119W, strain clb2, hits give low values",1.01
same,normalized growth,"locus YPR163C, strain tif3, hits give low values",1.02
same,normalized growth,"locus YPR167C, strain met16, hits give low values",1.02
same,normalized growth,"strain wtn01, hits give low values",1.04
